Values joined by “and” are separate entries in the source; they are usually repeats but may differ in a detail not shown here. Equal entries are not always repeated. Results filed as inconclusive are left out. A structure can be active in one record and inactive in another. Active and inactive are the calls of the source. How the source made its calls: active means hit-call score of the fitted dose curve at least 0.9, where 1 is the maximum; inconclusive means response in the unintended direction; inactive means score below 0.9.
What was measured:
[1] = Tanguay_ZF_120hpf_MORT_legacy: (Legacy) Oregon State University Tanguay Lab 120 Hour Post-fertilization zebrafish Assay for Mortality (AID 2283633);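 on AC50: fitted as increase in binary mortality versus DMSO negative control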
How it was run: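 Brightfield scoring of embryo death (binary) at 24 and 120 hpf; static exposure 6–120 hpf, 28C, sealed and foil-covered. Pronase-dechorionated 5D wild-type larvae, single embryo per well. DMSO 0.64% v/v; trimethyltin chloride 5uM positive control.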

[2] = Tanguay_ZF_120hpf_YSE_legacy: (Legacy) Oregon State University Tanguay Lab 120 Hour Post-fertilization zebrafish Assay for Yolk Sac Edema (AID 2283634);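 on AC50: actives raise the incidence of yolk sac edema above the DMSO baseline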
How it was run: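 Binary brightfield scoring of yolk sac edema at 120 hpf; DMSO baseline, gain-of-signal fitting. Dechorionated 5D larvae, one per well, static exposure 6–120 hpf, 28C, 0.64% DMSO. Dead embryos not scored.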

[3] = Tanguay_ZF_120hpf_AXIS_legacy: (Legacy) Oregon State University Tanguay Lab 120 Hour Post-fertilization zebrafish Assay for Body Axis Malformation (AID 2283635);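 on AC50: potency for an increased fraction of larvae scored with body axis malformation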
How it was run: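 Embryos: 5D wild-type, pronase-dechorionated 4 hpf; static exposure 6–120 hpf, 28C, sealed, dark, 1 embryo/well, 0.64% DMSO. 120 hpf axis malformation scored present/absent; dead embryos excluded. Analysed as gain of signal vs DMSO.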

[4] = Tanguay_ZF_120hpf_EYE_legacy: (Legacy) Oregon State University Tanguay Lab 120 Hour Post-fertilization zebrafish Assay for Eye Malformation (AID 2283636)
How it was run: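 Read-out is binary presence or absence of eye malformation, scored by brightfield microscopy at 120 hpf. Single larvae were exposed from 6 hpf in embryo medium containing 0.64% DMSO, with DMSO as baseline.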

[5] = Tanguay_ZF_120hpf_SNOU_legacy: (Legacy) Oregon State University Tanguay Lab 120 Hour Post-fertilization zebrafish Assay for Snout Malformation (AID 2283637)
How it was run: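 Snout malformation read as a yes/no call on brightfield images of 120 hpf larvae (Tropical 5D strain). Static exposure began at 6 hpf on dechorionated embryos in 0.64% DMSO, with gain of signal analysed versus DMSO controls.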

[6] = Tanguay_ZF_120hpf_JAW_legacy: (Legacy) Oregon State University Tanguay Lab 120 Hour Post-fertilization zebrafish Assay for Jaw Malformation (AID 2283638);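 on AC50: active means more embryos with jaw malformation than DMSO controls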
How it was run: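 Binary jaw-malformation calls at 120 hpf by brightfield imaging; DMSO (0.64% v/v) = baseline. Embryos: 5D wild-type, pronase-dechorionated, one per well from 6 hpf, static exposure, 28C, sealed, dark.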

[7] = Tanguay_ZF_120hpf_OTIC_legacy: (Legacy) Oregon State University Tanguay Lab 120 Hour Post-fertilization zebrafish Assay for Otic Vesicle Malformation (AID 2283639)
How it was run: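 Embryos from 5D wild-type adults exposed in plates; DMSO 0.64% v/v final. Sealed, light-protected, 28C, static to 120 hpf. Otic vesicle malformation recorded as binary endpoint; gain-of-signal fitted vs DMSO.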

[8] = Tanguay_ZF_120hpf_PE_legacy: (Legacy) Oregon State University Tanguay Lab 120 Hour Post-fertilization zebrafish Assay for Pericardial Edema (AID 2283640);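 on AC50: potency for increased incidence of pericardial edema versus DMSO baseline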
How it was run: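 Static waterborne exposure, 5D wild-type embryos, 28C, to 120 hpf; final DMSO 0.64% (vol/vol). Binary PE call at 120 hpf by brightfield; fitted upward vs DMSO baseline. 5uM trimethyltin chloride as positive control.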

[9] = Tanguay_ZF_120hpf_PFIN_legacy: (Legacy) Oregon State University Tanguay Lab 120 Hour Post-fertilization zebrafish Assay for Pectoral Fin Malformation (AID 2283648);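 further: each larva judged yes or no for fin defect by brightfield with dead larvae skipped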
How it was run: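 5D WT zebrafish; pronase dechorionation 4 hpf; 1 embryo/well at 6 hpf; static exposure to 120 hpf, 28C, sealed, foil-covered; final DMSO 0.64% v/v; 5 uM trimethyltin chloride positive control; fin defect scored yes/no.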

[10] = Tanguay_ZF_120hpf_CFIN_legacy: (Legacy) Oregon State University Tanguay Lab 120 Hour Post-fertilization zebrafish Assay for Caudal Fin Malformation (AID 2283649)
How it was run: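 Dechorionated 5D wild-type zebrafish, static exposure 6–120 hpf, 28C, sealed and dark, 0.64% v/v DMSO final. Binary fin-malformation call at 120 hpf, brightfield; gain of signal vs DMSO baseline.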

O=S(=O)(O)C(F)(F)C(F)(F)C(F)(F)C(F)(F)C(F)(F)C(F)(F)C(F)(F)C(F)(F)F
AC50 [1]: 426 nM (active) and 4.73 µM (active) and 20.8 µM (active) | outcome [1]: inactive | AC50 [2]: 19.8 µM (active) and 7.26 µM (active) and 41.3 µM (active) | outcome [2]: inactive | AC50 [3]: 25 µM (active) and 42.3 µM (active) and 42.2 µM (active) | outcome [3]: inactive | AC50 [4]: 37 µM (active) | outcome [4]: inactive | AC50 [5]: 25.1 µM (active) and 33.2 µM (active) | outcome [5]: inactive | AC50 [6]: 26.5 µM (active) and 43.5 µM (active) | outcome [6]: inactive | AC50 [7]: 47.5 µM (active) | outcome [7]: inactive | AC50 [8]: 14.5 µM (active) and 36.8 µM (active) | outcome [8]: inactive | AC50 [9]: 36 µM (active) | outcome [9]: inactive | AC50 [10]: 12.2 µM (active) | outcome [10]: inactive

COP(=S)(OC)Oc1ccc(SC)c(C)c1
outcome [1]: inactive | outcome [2]: inactive | outcome [3]: inactive | outcome [4]: inactive | outcome [5]: inactive | outcome [6]: inactive | outcome [7]: inactive | outcome [8]: inactive | outcome [9]: inactive | outcome [10]: inactive

CCOC1Oc2ccc(OS(C)(=O)=O)cc2C1(C)C (stereo not drawn)
outcome [1]: inactive | outcome [2]: inactive | outcome [3]: inactive | outcome [4]: inactive | outcome [5]: inactive | outcome [6]: inactive | outcome [7]: inactive | outcome [8]: inactive | outcome [9]: inactive | outcome [10]: inactive

COP(=S)(OC)Oc1ccc([N+](=O)[O-])cc1
outcome [1]: inactive | outcome [2]: inactive | outcome [3]: inactive | outcome [4]: inactive | outcome [5]: inactive | outcome [6]: inactive | outcome [7]: inactive | outcome [8]: inactive | outcome [9]: inactive | outcome [10]: inactive

CCC(C)(NC(=O)c1cc(Cl)c(C)c(Cl)c1)C(=O)CCl (stereo not drawn)
outcome [1]: inactive | AC50 [2]: 26.1 µM (active) | outcome [3]: inactive | AC50 [4]: 28.2 µM (active) | AC50 [5]: 25.4 µM (active) | outcome [6]: inactive | outcome [7]: inactive | outcome [8]: inactive | outcome [9]: inactive | outcome [10]: inactive

CCN(CC)C(=O)SCc1ccc(Cl)cc1
outcome [1]: inactive | outcome [2]: inactive | outcome [3]: inactive | outcome [5]: inactive | outcome [6]: inactive | outcome [8]: inactive | outcome [9]: inactive | outcome [10]: inactive

O=[N+]([O-])/N=C1\NCCN1Cc1ccc(Cl)nc1
outcome [1]: inactive | outcome [2]: inactive | outcome [3]: inactive | outcome [4]: inactive | outcome [5]: inactive | outcome [6]: inactive | outcome [7]: inactive | outcome [8]: inactive | outcome [9]: inactive | outcome [10]: inactive

CC(C)N(C(=O)COc1nnc(C(F)(F)F)s1)c1ccc(F)cc1
outcome [1]: inactive | outcome [2]: inactive | outcome [4]: inactive | outcome [5]: inactive | outcome [6]: inactive | outcome [8]: inactive | outcome [9]: inactive | outcome [10]: inactive

Clc1ccccc1-c1nnc(-c2ccccc2Cl)nn1
outcome [1]: inactive | outcome [2]: inactive | outcome [3]: inactive | outcome [4]: inactive | outcome [6]: inactive | outcome [7]: inactive | outcome [9]: inactive

CC[C@H](C)[C@H]1O[C@]2(C=C[C@@H]1C)C[C@@H]1C[C@@H](C/C=C(\C)[C@@H](O[C@H]3C[C@H](OC)[C@@H](O[C@H]4C[C@H](OC)[C@@H](O)[C@H](C)O4)[C@H](C)O3)[C@@H](C)/C=C/C=C3\CO[C@@H]4[C@H](O)C(C)=C[C@@H](C(=O)O1)[C@]34O)O2 (tested in a mixture with another compound)
AC50 [1]: 13.9 µM (active) | outcome [2]: inactive | AC50 [3]: 8.9 µM (active) | outcome [4]: inactive | AC50 [5]: 0.934 µM (active) | outcome [6]: inactive | outcome [7]: inactive | AC50 [8]: 808 nM (active) | outcome [9]: inactive | outcome [10]: inactive

O=C(O)COc1ccc(Cl)cc1Cl
outcome [1]: inactive | outcome [2]: inactive | outcome [3]: inactive | outcome [5]: inactive | outcome [6]: inactive | outcome [7]: inactive | outcome [8]: inactive | outcome [9]: inactive | outcome [10]: inactive

N#Cc1c(Cl)c(Cl)c(Cl)c(C#N)c1Cl
AC50 [1]: 24.8 µM (active) | outcome [3]: inactive | outcome [4]: inactive | outcome [5]: inactive | outcome [6]: inactive | outcome [7]: inactive | outcome [8]: inactive | outcome [9]: inactive | outcome [10]: inactive

CNC(=O)CSP(=S)(OC)OC
outcome [2]: inactive | outcome [3]: inactive | outcome [4]: inactive | outcome [5]: inactive | outcome [6]: inactive | outcome [7]: inactive | outcome [8]: inactive | outcome [9]: inactive | outcome [10]: inactive

CCc1ccc(C(=O)NN(C(=O)c2cc(C)cc(C)c2)C(C)(C)C)cc1
outcome [1]: inactive | outcome [3]: inactive | outcome [4]: inactive | outcome [5]: inactive | outcome [6]: inactive | outcome [7]: inactive | outcome [9]: inactive | outcome [10]: inactive

CCCN(CCC)c1c([N+](=O)[O-])cc(C(F)(F)F)cc1[N+](=O)[O-]
outcome [1]: inactive | outcome [2]: inactive | outcome [3]: inactive | outcome [4]: inactive | outcome [5]: inactive | outcome [6]: inactive | outcome [9]: inactive | outcome [10]: inactive

O=C(O)C(F)(F)C(F)(F)C(F)(F)C(F)(F)C(F)(F)C(F)(F)C(F)(F)F
outcome [1]: inactive | outcome [2]: inactive | outcome [3]: inactive | outcome [4]: inactive | outcome [5]: inactive | outcome [6]: inactive | outcome [7]: inactive | outcome [8]: inactive | outcome [9]: inactive | outcome [10]: inactive

Cc1[nH]c(=O)n(C(C)(C)C)c(=O)c1Cl
outcome [1]: inactive | outcome [2]: inactive | outcome [4]: inactive | outcome [5]: inactive | outcome [6]: inactive | outcome [7]: inactive | outcome [8]: inactive | outcome [9]: inactive | outcome [10]: inactive

CNC(=O)Oc1cccc(N=CN(C)C)c1
outcome [1]: inactive | outcome [3]: inactive | outcome [4]: inactive | outcome [6]: inactive | outcome [7]: inactive | outcome [8]: inactive | outcome [9]: inactive | outcome [10]: inactive

From PubChem BioAssay (EPA / NIEHS)
